The list is not random: actives were taken first. Their share in the collection is about 2%.
LEDGF integ inh = blocks HIV-1 LEDGF/p75-dependent DNA integration. TR-FRET IN-LEDGF/p75 DNA integration, Eu/Cy5. inhibition, % at 3.7 µM. 0.64% of 370,000 active. AID 743269;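 active = inhibition above the screen-wide mean plus 3 SD, cut at about 13% in these data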;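 also: signal is the Cy5 over europium emission ratio at 671 and 618 nm; 0% = plate median of compound wells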
MBD2 DNA inh = inhibitors of human MBD2 binding to methylated oligonucleotide | Q9UBB5 | TR-FRET | inhibition, % at 4.4 µM | 0.31% of 370,000 active; in the data active = inhibition above about 13%
Target sequence (Q9UBB5 whole entry, looked up): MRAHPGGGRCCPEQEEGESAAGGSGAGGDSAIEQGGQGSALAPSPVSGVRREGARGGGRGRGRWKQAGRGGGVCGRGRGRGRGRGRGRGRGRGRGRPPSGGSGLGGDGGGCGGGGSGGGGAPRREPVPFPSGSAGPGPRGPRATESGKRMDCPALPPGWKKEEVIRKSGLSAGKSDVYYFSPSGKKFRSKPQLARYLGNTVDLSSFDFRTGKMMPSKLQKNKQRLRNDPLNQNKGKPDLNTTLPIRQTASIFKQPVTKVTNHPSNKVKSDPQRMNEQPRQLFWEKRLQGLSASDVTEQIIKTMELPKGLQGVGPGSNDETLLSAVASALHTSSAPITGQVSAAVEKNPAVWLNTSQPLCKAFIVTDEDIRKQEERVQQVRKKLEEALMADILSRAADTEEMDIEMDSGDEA
Rin1-Abl PPI inh = blocks binding of human Rin1 to Abl; P00519+Q13671; TR-FRET Rin1/Abl binding, biochemical; inhibition, % at 7.35 µM; 0.4% of 360,000 active; in the data active = inhibition above about 5%, passing the limit was not always enough
UHRF1 binding = human UHRF1 methylated DNA binding inhibitors; Q96T88; UHRF1 binding to methylated oligo, TR-FRET; inhibition, % at 4.4 µM; 0.75% of 370,000 active; in the data active = inhibition above about 21%;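 also: UHRF1 SRA domain binding a hemimethylated CpG hairpin DNA probe; 0% = median of test compound wells and 100% = reference inhibitor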
TCR-CD3 inh = inhibitors of human TCR-CD3 interaction; TAMRA-labeled TCR probe fluorescence, biochemical; inhibition, % at 9.4 µM; 0.37% of 360,000 active; AID 651800; in the data active = inhibition above about 19%;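 also: recombinant mutant TCR 2C K166C tagged with TAMRA read by polarization; 0% = receptor in buffer alone and 100% = receptor with positive control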
Active calls of the source: *; . = not tested or not shown.

SMILES	LEDGF integ inh	MBD2 DNA inh	Rin1-Abl PPI inh	UHRF1 binding	TCR-CD3 inh
COC(=O)[C@]12C[C@H](CC(=O)NCCCN3CCCC3=O)C(=O)N(Cc3cccc4ccccc34)C1=C[C@H](C1CCCC1)O[C@@H]2C	2	0	.	-1	.
COc1ccc(CNC(=O)Nc2nc(C(N)c3ccccc3)cs2)cc1 (stereo not drawn)	0	4	0	0	-9
CC(C)C[C@@H](CN)NC(=O)c1nc[nH]c1C(=O)N[C@@H](Cc1ccccc1)C(=O)CNC[C@H](C)NC(=O)c1nc[nH]c1C(=O)N[C@@H](CC(C)C)C(=O)O	-2	9	-2	21*	-7
Cc1ccc(CNC(=O)COC(=O)CCCOc2ccc(Cl)cc2Cl)cc1	1	-1	0	1	3
CCOC(=O)NC(=S)c1ccc[nH]1	1	-3	-5	23*	1
COc1ccccc1Cc1c(C(C)(C)C)nc2c3ccccc3ccn12	2	6	-2	23*	-4
COc1cc(C(=S)N2CCOCC2)ccc1OS(=O)(=O)c1ccc(Cl)cc1	5	-1	0	-1	-2
COc1ccccc1N1CCN(C(=O)C2CCCN(S(=O)(=O)c3ccc4c(c3)oc(=O)n4C)C2)CC1 (stereo not drawn)	-3	7	2	24*	3
OCCCCNCc1cc(Br)ccc1OCc1ccccc1	0	10	1	29*	2
COCC(=O)N1CCC(Oc2ccc(C(=O)N3CCCCCCC3)cc2)CC1	-1	2	-1	8	3
c1ccc(CNC2CC3CCC2C3)cc1 (stereo not drawn)	0	-1	4	-2	11
C/C(=N\NC(=O)c1cc(O)cc(O)c1)c1ccc(NC(=O)Cc2ccccc2)cc1	16*	12	7	46*	41*
COc1ccccc1NS(=O)(=O)c1ccc(Cl)c(NC(=O)c2sc3cc(Cl)ccc3c2Cl)c1	-2	2	-4	0	-9
CCCC(=O)C1=C(O)C(C(=O)OC)C(C)(C)CC1=N (stereo not drawn)	-2	-1	-3	21*	4
C=Cc1ccc(Cn2c(C)c(C(=O)NCCC#N)sc2=O)cc1	4	-2	-2	1	2
CCCc1nc2ccc(Br)cn2c1Cc1ccccc1	4	4	5	23*	-6
COC(=O)c1cc(NC(=O)CN2C(=O)CSC2=O)ccc1Cl	4	8	0	23*	9
COC(=O)[C@]12C[C@H](CC(=O)NCCCN3CCCC3=O)C(=O)N(Cc3ccco3)C1=C[C@H](COCc1ccccc1)O[C@@H]2C	-1	0	.	-2	.
CCSc1nnc(NC(=O)c2ccccc2C)s1	1	0	0	24*	4
CCOC(=O)N1CCN(C(=O)CSCc2ccc(C)cc2)CC1	-7	6	6.1*	-4	2
CN1C(=O)c2cc(NS(=O)(=O)c3ccc(F)cc3)ccc2OC[C@H]2O[C@@H](CC(=O)NCC(F)(F)F)CC[C@@H]21	4	9	.	5	.
O=C(/C(=C(\[O-])c1ccccc1)[n+]1ccc2ccccc2c1)c1ccccc1	-2	-2	1	-8	4
Fc1ccccc1-c1nnc2c3ccccc3nc(N3CCOCC3)n12	-1	3	5.7*	0	3
CC(NC(=O)Cc1ccc(NC2=NC3CS(=O)(=O)CC3S2)cc1)c1ccccc1 (stereo not drawn)	3	1	3	2	-5
CC(C)NC(=O)N(C)C[C@H]1OCc2cn(nn2)CCCC(=O)N([C@H](C)CO)C[C@@H]1C	-4	-1	.	0	-4
SMILES	LEDGF integ inh	MBD2 DNA inh	Rin1-Abl PPI inh	UHRF1 binding	TCR-CD3 inh
CCc1nc2ccc(C(=O)NCCOc3ccc(OC)cc3)cn2c1N(C)Cc1nccn1C	-3	3	2	2	-1
Cc1nc2nc(-c3ccccc3)cn2nc1C	-3	0	4	-6	-1
O=C(CCC1CCCCC1)Nc1nncs1	-1	-4	0	26*	4
Cc1ccc(C)c(C(=O)CCC(=O)OCn2nnc3ccccc3c2=O)c1	-3	-3	4	-1	-2
NS(=O)(=O)c1ccc(CCNC(=S)NC(=O)c2ccccc2Br)cc1	-3	8	2	0	2
CCCc1nc2ccc(C(=O)OC)cn2c1Cc1ccccc1	-4	11	1	25*	-2
COc1cc(O)ccc1C=O	-3	2	-1	27*	-8
COc1ccc2c(CC(=O)OCC(=O)N(C)c3c(N)n(Cc4ccccc4)c(=O)[nH]c3=O)coc2c1	-1	5	2	22*	4
O=C(N/N=C/c1ccccc1F)NC12CC3CC(CC(C3)C1)C2	5	-3	0	5	-10
COc1ccccc1N1CCN(C2CCCN(C(=O)CN3CCCC3=O)C2)CC1 (stereo not drawn)	1	2	-2	-1	0
Fc1cccc(Cn2ccc3ccc(-c4ccc5ccn(Cc6ccccc6)c5c4)cc32)c1	-1	-3	.	-1	.
O=C(/C(=C(\[O-])c1ccccc1)[n+]1ccc2ccccc2c1)c1ccc(Cl)cc1	0	2	-1	25*	-3
COc1ccc(-n2nc(C(=O)NCc3ccco3)c3c4ccccc4n(C)c3c2=O)cc1	-4	-2	0	31*	-4
CC1CCN(C(=S)c2ccc3c(c2)OCO3)CC1	2	0	-3	61*	4
Cc1cccc(NC(=O)COC(=O)CNC(=O)C2CCCCC2)c1	0	0	2	-5	8
CC1(C(=O)Nc2ccc(Cl)c(Cl)c2)CCN1C(=O)C1CCCCC1 (stereo not drawn)	2	0	-2	22*	-9
CCCCn1nnnc1C(CC)N1CCN(C/C=C/c2ccccc2)CC1 (stereo not drawn)	3	10	0	22*	-6
CN(C)c1ccc(C=c2c3ccccc3n3c2c2ccccc2[n+]3C)cc1	-12	1	0	2	31*
COCc1c(C(=O)N/N=C/c2ccc(C)o2)nnn1-c1nonc1N	0	0	-2	25*	4
COc1nc(N)c(S(=O)(=O)c2ccccc2)cc1C#N	-4	0	1	23*	-3
COc1cccc(CC2(CO)CCCN(Cc3ccc(CN4CCCCC4)s3)C2)c1 (stereo not drawn)	-1	2	1	27*	5
CSC(=NCc1ccc(F)cc1)NS(=O)(=O)c1cccs1	1	-3	-2	41*	-2
